The list is not random: actives were taken first. Their share in the collection is about 2.9%.
Pol eta inh-1 – DNA polymerase eta (human) inhibition | Q9Y253 | recombinant Pol eta, fluorescent DNA replication assay | Potency, µM (doses to about 114 µM), for the others: top-dose activity change, negative = inhibition, usual class: inhibitors | 1.2% of 390,000 active | AID 588591; note: potency is the fitted concentration of half-maximal effect; % is set by controls: 0 for no effect and ±100 for the full control effect
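Pol eta at 10 nM preincubated with compounds 15 min at room temperature; reaction started with fluorescent substrate (50 nM final) and read kinetically at 0 and 10 min.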
Pol beta inh – inhibitors of human DNA polymerase beta | P06746 | Pol beta primer extension/strand displacement, fluorescence kinetic | Potency, µM (top dose mostly 114 µM), inactives show top-dose activity change, negative = inhibition, most hits filed as inhibitors | 1.3% of 340,000 active; note: potency is the fitted concentration of half-maximal effect; % is set by controls: 0 for no effect and ±100 for the full control effect
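Human Pol beta at 10 nM; strand-displacement substrate 50 nM final. Compound exposure 15 min at room temperature before start, reaction 10 min at room temperature.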
POLI inh – inhibitors of human DNA polymerase iota; 1% of 390,000 active; AID 588590; Pol iota fluorescent replication assay, 10 min; Q9UNA4; Potency, µM (series often up to 115 µM), for the others: top-dose activity, negative = inhibition, actives largely listed as inhibitors; note: potency is the fitted concentration of half-maximal effect
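Fluorescent replication assay read twice, at 0 min and 10 min after adding 50 nM (final) substrate. Enzyme (10 nM) and compounds were first incubated 15 min at room temperature; enzyme-free buffer wells were negative controls.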
12-LOX inh – blocks human arachidonate 12S-lipoxygenase | 1.1% of 580,000 active | Potency, µM (titrated, usually from 108 µM), inactives show at the highest dose activity change, negative = inhibition, usual class: inhibitors | AID 1671190 | purified 12hLO, xylenol orange hydroperoxide absorbance | P18054; note: potency is the fitted concentration of half-maximal effect; % is set by controls: 0 for no effect and ±100 for the full control effect
Target sequence (P18054 whole entry, looked up): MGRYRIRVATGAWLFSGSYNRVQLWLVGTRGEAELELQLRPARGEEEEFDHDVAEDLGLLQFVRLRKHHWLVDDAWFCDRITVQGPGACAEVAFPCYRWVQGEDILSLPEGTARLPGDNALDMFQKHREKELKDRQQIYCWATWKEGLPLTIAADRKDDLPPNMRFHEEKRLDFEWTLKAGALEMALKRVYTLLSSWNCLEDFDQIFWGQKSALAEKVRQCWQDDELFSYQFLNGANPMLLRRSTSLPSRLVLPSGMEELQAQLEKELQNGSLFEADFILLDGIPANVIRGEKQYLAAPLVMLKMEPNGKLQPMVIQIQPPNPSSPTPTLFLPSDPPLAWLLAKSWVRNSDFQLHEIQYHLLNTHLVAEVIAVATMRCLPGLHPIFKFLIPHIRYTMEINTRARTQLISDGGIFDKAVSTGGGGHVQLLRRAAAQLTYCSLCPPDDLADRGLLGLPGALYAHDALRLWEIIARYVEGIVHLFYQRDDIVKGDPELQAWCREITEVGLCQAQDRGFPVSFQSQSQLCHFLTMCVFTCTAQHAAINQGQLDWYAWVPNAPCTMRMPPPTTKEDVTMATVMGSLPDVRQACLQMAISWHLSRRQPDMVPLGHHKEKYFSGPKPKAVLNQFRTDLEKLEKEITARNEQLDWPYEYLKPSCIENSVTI
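Purified human 12hLO (150 nM final) in 25 mM Hepes, 0.01% Triton X-100, pH 7.0 was preincubated 15 min at room temperature with compound. Then 40 uM arachidonic acid was added, 30 min. Hydroperoxide was read by Fe-XO absorbance ratio 573/405 nm.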
Pol kappa inh-1 – DNA polymerase kappa (human) inhibition | 0.53% of 400,000 active | purified Pol kappa, fluorescent DNA synthesis assay, 10 min | Q9UBT6 | Potency, µM (top dose mostly 107 µM), for the others: top-dose activity, negative = inhibition, actives largely listed as inhibitors; note: potency is the fitted concentration of half-maximal effect; % is set by controls: 0 for no effect and ±100 for the full control effect
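10 nM Pol kappa was preincubated with compounds for 15 min at room temperature. Reaction started with 50 nM (final) substrate. Fluorescence read kinetically at 0 and 10 min.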
PI5P4K alpha inh – PI5P4K alpha (human) kinase inhibition. max response, %. P48426. 1.2% of 330,000 active. PI5P4Kalpha enzyme, ADP-Glo luminescence, 60 min; hits give low values; active = max response of -50% or lower; inconclusive = between -30% and -50%; inactive = -30% or higher; note: value at the top dose of about 77 µM; % is set by controls: 0 for no effect and ±100 for the full control effect
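Reactions run in 0.038 M HEPES pH 7.4, 0.28 mM EGTA, 0.1% CHAPS and 5% DMSO, with PI5P4Kalpha, substrate, compound and 5 microM ATP final, one hour at room temperature. Readout is ADP-Glo luminescence.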
PGK validate – TbPGK inhibition, hit validation | shares compounds with Pol kappa inh-1 | TbPGK coupled GAPDH assay, Kinase-Glo luminescence | Potency, µM (highest dose often 57.5 µM), without a hit: at the top dose activity change, negative = inhibition, actives largely listed as inhibitors | 79% of 500 active; note: potency is the fitted concentration of half-maximal effect; % is set by controls: 0 for no effect and ±100 for the full control effect; nearly all actives have a fitted effect of over 65% in size
Pol iota confirm – Inhibitors of human DNA polymerase iota, confirmation; Potency, µM, usual class: inhibitors; AID 720496; shares compounds with Pol kappa inh-1; 77% of 1,500 active; Pol iota primer extension, TAMRA/BHQ fluorescence; note: potency is the fitted concentration of half-maximal effect
GALK inh confirm – galactokinase (human) inhibition, confirmation | shares compounds with Pol eta inh-1 | purified GALK, Kinase-Glo ATP depletion luminescence | Potency, µM (top dose mostly 115 µM), inactives show at the top dose activity, negative = inhibition, usual class: inhibitors | 70% of 150 active
GALK redox cs – redox cycling activity in phenol red-HRP assay; Phenol red-HRP H2O2 redox cycling, absorbance 600 nm; shares compounds with Pol eta inh-1; Potency, µM (titrated, usually from 115 µM), without a hit: top-dose activity change, negative = H2O2 signal, hits mostly inhibitors; 40% of 150 active
HEK293 viability – HEK-293 cytotoxicity, GALK inhibitor secondary; shares compounds with Pol eta inh-1; HEK-293 viability, ATP luminescence (CellTiter-Glo), 24/48 h; Potency, µM (doses to about 46.1 µM), without a hit: at the top dose activity change, negative = cytotoxicity, actives largely listed as inhibitors; 10% of 170 active; AID 2547; note: potency is the fitted concentration of half-maximal effect; % is set by controls: 0 for no effect and ±100 for the full control effect
Pol kappa inh-2 – confirmation of human DNA polymerase kappa inhibitors | shares compounds with Pol eta inh-1 | purified Pol-kappa, fluorescent strand-displacement substrate | Potency, µM, actives largely listed as inhibitors | 76% of 920 active; note: potency is the fitted concentration of half-maximal effect
Pol eta inh-2 – Pol eta (human) inhibition, cherry-pick confirmation; shares compounds with Pol eta inh-1; Pol eta primer extension, TAMRA/BHQ fluorescence, 10 min; Potency, µM, actives largely listed as inhibitors; 64% of 2,600 active; AID 720502; note: potency is the fitted concentration of half-maximal effect
Starred values were filed as active, the others as inactive; ? = inconclusive; · = no result given; ! = not active in a repeat; [ ] = remark or other dose. Unless noted, calls come from the whole dose curve; as a rule, active = well fitted curve in the direction sought with a large enough effect; inconclusive = small, poorly fitted or top-dose-only effect, or another doubt; inactive = no such curve, though single readings can be large; an effect the other way counts as inactive or inconclusive.

SMILES | Pol eta inh-1 | Pol beta inh | POLI inh | 12-LOX inh | Pol kappa inh-1 | PI5P4K alpha inh | Pol iota confirm | Pol eta inh-2 | others
COc1cc(/C=C/C=C2/CC/C(=C/C=C/c3ccc(O)c(OC)c3)C2=O)ccc1O | 5.01µM* | · | 3.55µM* | ? | 14.1µM* | -92.7* | 21.2* | 15.1*
CCCNC(=O)c1ccc(Cn2c(=O)c3cccn3c3cccnc32)cc1 | -10.0% | -17.3% | -3.8% | -23.3% | -7.8% | · | · | ·
Cc1nnc(NC(=O)CSCc2cc(=O)c3ccccc3[nH]2)s1 | 50.1µM* | ? | 79.4µM* | 6.5% | -1.3%[60.1 µM] | · | 67* | ?
COc1ccc(CN2CCCC(c3cc(=O)[nH]c(C)n3)C2)c(OC)c1C (centres undefined) | · | · | · | 22.5% | · | · | · | ·
CNC(=O)C1CCCCN1C(=O)Cc1nc(-c2cccs2)oc1C (centres undefined) | · | · | · | 12.6% | · | · | · | ·
Cc1ccccc1N=C1NC(=O)/C(=C/c2cccn2-c2cccc(C(=O)O)c2)S1 | 17.8µM* | 10µM* | 20µM* | ? | 79.4µM* | -87.0* | 42.3* | 26.9* | Pol kappa inh-2=26.7*
CCOc1ccc(NC(=O)COc2ccc(N3CC(C(N)=O)CC3=O)cc2)cc1 (centres undefined) | -7.5% | · | 24.8% | -27.1% | -0.4% | -19.4 | · | ·
COc1ccc(NC(=O)CN2C(=O)N/C(=C\c3cccn3-c3ccc(C(=O)NC#N)cc3)C2=O)cc1 | · | · | · | · | · | · | 42.3* | 60.1* | Pol kappa inh-2=18.9*
O=[N+]([O-])c1ccc(Cl)c(S(=O)(=O)Nc2ccc3cn[nH]c3c2)c1 | -8.6% | · | 29.0% | -3.8% | -4.3% | 0.3 | · | ·
Cc1ccc(-n2c(SCc3nnnn3-c3ccccc3)nnc2N2CCCCC2)cc1 | · | · | · | 0.1% | · | · | · | ·
Cc1cc(C(=O)CSc2nnc(CN3CCCC3)n2-c2ccccc2)c(C)n1C1CC1 | · | · | · | -3.4% | · | · | · | ·
CC(CC(=O)Nc1ccc(NC(=O)C(C)(C)C)cc1)c1ccccc1 (centres undefined) | · | · | · | -24.0% | · | · | · | ·
CCOC(=O)C1=C(C)N=c2s/c(=C/c3ccc(OCC(=O)O)cc3)c(=O)n2C1c1ccc(F)cc1 (centres undefined) | ? | 56.2µM* | 17.8µM* | ? | -17.0% | -11.2 | 75.2* | · | Pol kappa inh-2=?
CCCCC/C=C\C/C=C\C/C=C\CCCCC(=O)O | 20µM* | · | 39.8µM* | ? | 50.1µM*! | -54.1* | 67* | 30.1* | Pol kappa inh-2=21.2*
CC(/C=C1\SC(=S)N(c2ccc(C(=O)O)cc2)C1=O)=C\c1ccccc1 | 22.4µM* | -23.8% | 20µM* | 35.5µM* | -37.4% | -56.5* | 37.7* | 42.6*
Nc1nonc1-c1nc2ccccc2n1CC(=O)N/N=C/c1ccc(-c2cccc(C(=O)O)c2)o1 | 17.8µM* | 20µM* | 17.8µM* | -6.1% | ? | -59.5* | 75.2* | 23.9*
O=C(CCl)Nc1cccc2ncccc12 | -5.2% | 27.7% | 18.3% | -14.4% | -0.1% | 11.7 | · | ·
Oc1ccc(NCc2ccccc2OCc2ccc(Cl)cc2)cc1 | -16.1% | ? | ? | 124.0% | ? | · | · | ?
O=c1c(C(c2ccc(O)cc2)c2c(O)nc3n(c2=O)CCCS3)c(O)nc2n1CCCS2 | 12.6µM* | -5.4% | ? | ? | ? | ? | ? | 75.7*
Cc1cc(C)n(Cc2ccc(C(=O)O)cc2)n1 | -0.3% | 2.5% | 2.1% | -24.0% | -1.0%[60.1 µM] | · | · | ·
CC(C)n1ncc2cc(NC(=O)c3ccc(S(=O)(=O)N(C)C)cc3)cnc21 | · | · | · | 3.7% | · | · | · | ·
Fc1ccc(N=Cc2ccc(C=Nc3ccc(F)cc3F)cc2)c(F)c1 | · | · | · | 2.0% | · | · | · | ·
COCCn1cnc2c1c(=O)n(CC(=O)OCCOc1ccccc1)c(=O)n2Cc1ccccc1 | · | · | · | -17.9% | · | · | · | ·
CCOc1ccc(S(=O)(=O)N(C)CC(=O)N2CCN(C)CC2)cc1C | · | · | · | 23.0% | · | · | · | ·
CCOc1ccc2oc(=O)cc(CN3CCN(C(=O)C4CCCCC4)CC3)c2c1 | · | · | · | 15.1% | · | · | · | ·
O=C(O)c1ccc(COc2ccccc2/C=C2/NC(=O)N(c3cccc(Cl)c3)C2=O)cc1 | 10µM* | 25.1µM* | 28.2µM* | -29.0% | 39.8µM* | -50.4* | 33.6* | 33.8* | Pol kappa inh-2=18.9*
Cc1ccc(N2NC(=O)/C(=C/c3ccc(-c4ccc(Cl)c(C(=O)O)c4)o3)C2=O)cc1C | ? | -1.6% | ? | ? | -44.3% | -17.1 | · | · | Pol kappa inh-2=?
N#Cc1c(-c2ccccc2)nc(SCC(=O)N2c3ccccc3Sc3ccccc32)[nH]c1=O | 39.8µM* | 25.1µM* | ? | ? | -13.9% | -21.7 | 84.4* | ? | GALK inh confirm=29.8µM*;GALK redox cs=-4.0%;HEK293 viability=1.1%
CCn1c(SC(C)C(=O)O)nc2sc3c(c2c1=O)CCC3 (centres undefined) | 3.55µM* | 8.91µM* | ? | ? | 25.1µM* | ? | 75.2* | 23.9*

Screening results deposited in PubChem by National Center for Advancing Translational Sciences (NCATS).
